Among the test systems are SK-MEL-2 melanoma; EKVX NSCLC; SN12C renal; UO-31 renal; TK-10 renal; ACHN renal; CAKI-1 renal; A498 renal; CCRF-CEM leukemia; MOLT-4 leukemia.
Holding throughout (experiment): NCI-60 one-dose screen, 48 h (100 = growth as untreated, 0 = no growth, -100 = all killed)
What all share (conditions): 10 µM unless noted

Structures are written as SMILES. The panel holds about 83,000 compounds, 20% with a hit somewhere; the sample as a whole holds those more often.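 Step 1: grow cells in 96-well plates. Step 2: add test compound at a single concentration. Step 3: incubate 48 h. Step 4: record percent growth.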 Values without a mark were called inactive. Calls of active or inactive are those of the source. The calls were made as follows: active = growth percent below 10; inactive = the rest.

`C=C1C(=O)O[C@H]2[C@H]1CC/C(COC(=O)NCc1cccc(OC)c1)=C\CC[C@@]1(C)O[C@@H]21`: the growth was 40.9% with SK-MEL-2 melanoma; 54.8% with EKVX NSCLC; 31.6% in the test on SN12C renal; -9.04% (active) in the test on UO-31 renal; -11.7% (active) in the test on TK-10 renal; 2.37% (active) in the test with ACHN renal. The growth in the test on CAKI-1 renal was 10.4%; in the test on A498 renal it was 81.1%; in the test with CCRF-CEM leukemia, -15% (active); in the test with MOLT-4 leukemia it was -7.57% (active).
Consider `FC(F)(F)c1nn[nH]n1`, for which the growth is 112% in the test with SK-MEL-2 melanoma; 99.3% with EKVX NSCLC; 105% in the test with SN12C renal; 99.1% with UO-31 renal; 111% in the test on TK-10 renal; 109% in the test on ACHN renal. For the same compound, the growth with CAKI-1 renal was 97%; with A498 renal, 102%; in the test on MOLT-4 leukemia it was 101%.
Regarding `CCNC(=O)c1ccc2c(c1)nc(-c1ccc(Cl)cc1)n2-c1cc(C(C)(C)C)[nH]n1`, the growth was 46.6% in the test on SK-MEL-2 melanoma; 42.8% with EKVX NSCLC; 76.4% in the test on SN12C renal; 37.5% in the test with UO-31 renal; 89.7% with TK-10 renal; 52% in the test on ACHN renal. For the same compound, the growth with CAKI-1 renal was 18.5%; with A498 renal, 57.9%; with CCRF-CEM leukemia, 34.3%; with MOLT-4 leukemia, 20.9%.
Take `O=C(Nc1cccc(C2=NCCN2)c1)c1ccc(N=Nc2ccc(C(=O)Nc3cccc(C4=NCCN4)c3)cc2)cc1`: the growth with SK-MEL-2 melanoma is 56.6%; in the test on EKVX NSCLC, 62.6%; in the test on SN12C renal, 49.9%; in the test with UO-31 renal it was 72.8%; in the test on TK-10 renal, 40.2%; in the test on ACHN renal, 52.4%. Moreover, the growth in the test on CAKI-1 renal was 90.7%; in the test on A498 renal it was 66.3%; in the test with MOLT-4 leukemia, 80.9%.
Turning to `CCOC(=O)c1cc(C(=O)OCC)c(C)nc1C`, the growth was 124% in the test with SK-MEL-2 melanoma; 102% in the test with EKVX NSCLC; 105% in the test with SN12C renal; 96.5% in the test on UO-31 renal; 113% in the test on TK-10 renal; 112% in the test on ACHN renal. Moreover, the growth was 103% in the test on CAKI-1 renal, 110% with A498 renal and 90.8% in the test on MOLT-4 leukemia.
For `O=C1CCCN1C1CCN2CCCc3cccc1c32` (centres undefined), the growth in the test on SK-MEL-2 melanoma is 102%; in the test on EKVX NSCLC, 102%; in the test on SN12C renal it was 104%; in the test with UO-31 renal it was 81.3%; in the test on TK-10 renal, 103%; with ACHN renal, 106%. Also, the growth with CAKI-1 renal is 105%; in the test on A498 renal, 99.2%; in the test on MOLT-4 leukemia, 78.9%.
As to `Cc1c(C(=O)CCl)c(=O)n(-c2ccccc2)n1C`, the growth is 71.4% in the test with SK-MEL-2 melanoma; 76.8% with EKVX NSCLC; 86% in the test on SN12C renal; 64.2% in the test on UO-31 renal; 40.1% in the test with TK-10 renal; 47% in the test on ACHN renal. The growth with CAKI-1 renal is 29.8%; in the test with A498 renal, 77.4%; with MOLT-4 leukemia it was 24.8%.
With `CCN1CCN(Cc2ccc(NC(=O)Nc3ccc(-n4ccc5c(NC(=O)c6ccccc6)nccc54)cc3)cc2C(F)(F)F)CC1`, the growth was -31.5% (active) with SK-MEL-2 melanoma; 87.4% with EKVX NSCLC; 58.3% in the test with SN12C renal; -48.6% (active) in the test on UO-31 renal; 25.5% with TK-10 renal; -46.3% (active) in the test with ACHN renal. The growth was 47.3% in the test with CAKI-1 renal, 105% with A498 renal and -32.8% (active) in the test with MOLT-4 leukemia.
Consider `CNC(=O)OC1C(O[C@H]2C[C@H]3[C@@H]4CC=C5C[C@@H](O)CC[C@]5(C)[C@H]4CC[C@]3(C)[C@H]2[C@H](C)C(=O)CCC(C)C)OCC(O)C1OC1OCC(O)C(O)C1OC(=O)c1ccc(OC)cc1` (some centres undefined), for which the growth in the test with SK-MEL-2 melanoma was -33.6% (active); in the test with EKVX NSCLC, 30.1%; in the test on SN12C renal, 59.9%; with UO-31 renal it was -18.8% (active); with TK-10 renal, 14%; with ACHN renal, 39.2%. In addition, the growth in the test with CAKI-1 renal is 0.834% (active); with A498 renal it was -60.3% (active); in the test on CCRF-CEM leukemia, -13.7% (active); in the test on MOLT-4 leukemia, -40.2% (active).

Source of the values: PubChem BioAssay (NCI).
